Screening data deposited in PubChem by National Center for Advancing Translational Sciences (NCATS).
Sampled rows, rich in hits. Any-hit rate of the full collection: about 3.1%.
VDR inh – inhibitors of human vitamin D receptor. 400,000 compounds, 0.93% hits. Potency, µM, inactives show max response, negative = inhibition, most hits filed as inhibitors. VDR-SRC2-3 peptide fluorescence polarization, 2 h; note: potency is the fitted concentration of half-maximal effect; % is set by controls: 0 for no effect and ±100 for the full control effect
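Signal is fluorescence polarization, reporting how far test compounds block the interaction of VDR with the SRC2-3 coregulator peptide after a 2 h room-temperature incubation.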
Tb PFK inh – T. brucei PFK enzyme inhibition. O15648. 330,000 compounds, 0.17% hits. Potency, µM (titrated, usually from 57.5 µM), for the others: top-dose activity, negative = inhibition, usual class: inhibitors. T. brucei PFK, ADP-Glo luminescence;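 note: potency is the fitted concentration of half-maximal effect; 0% = uninhibited 1x PFK enzyme wells and -100% = no-enzyme wells; nearly all actives have a fitted effect of over 60% in size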
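PFK 1.25 nM, F6P 0.5 mM, ATP 0.1 mM, 0.1 M TEA pH 8.0, 5 mM MgCl2, 0.01% Tween20, 0.1% BSA; 45 min RT. ADP-Glo readout. qHTS titration up to 57 uM; curves fitted, compounds curve-classed.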
PLK1 PBD block – PLK1 (human) polo-box domain binding inhibition | P53350 | Plk1 PBD binding of FITC phosphopeptide, fluorescence polarization | Potency, µM, for the others: max response, negative = inhibition, most hits filed as inhibitors | 360,000 compounds, 2.8% hits | AID 720504; note: potency is the fitted concentration of half-maximal effect; series mostly up to about 57 µM; % is set by controls: 0 for no effect and ±100 for the full control effect; nearly all actives have a fitted effect of over 65% in size
TDP1 block – inhibitors of human tyrosyl-DNA phosphodiesterase TDP1 | 350,000 compounds, 0.28% hits | AID 485290 | Potency, µM (doses to about 130 µM), without a hit: at the highest dose activity change, negative = inhibition, most hits filed as inhibitors | recombinant TDP1, AlphaScreen DNA substrate cleavage; note: potency is the fitted concentration of half-maximal effect; % is set by controls: 0 for no effect and ±100 for the full control effect; nearly all actives have a fitted effect of over 40% in size
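Compounds were preincubated with Tdp1 (1 nM final) for 15 min at room temperature before substrate (15 nM final) started a 5 min reaction; beads (10 ug/ml final) were then added for 10 min before AlphaScreen detection.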
Pin1 inh – human Pin1 inhibition | 390,000 compounds, 0.009% hits | Potency, µM (series often up to 115 µM), inactives show top-dose activity, negative = inhibition, hits mostly inhibitors | Q13526 | Pin1 FP peptide displacement, HiFluor488, 10 min; active = well fitted inhibition curve with a large enough effect in the polarisation, with a control signal flat, not every such curve was filed as active; inconclusive = small, poorly fitted or top-dose-only effect, or effect the other way, or a change in a side signal; inactive = no such curve, though single readings can be large or run the other way; the % refers to the polarisation; note: potency is the fitted concentration of half-maximal effect; % is set by controls: 0 for no effect and ±100 for the full control effect
Target sequence (Q13526 whole entry, looked up): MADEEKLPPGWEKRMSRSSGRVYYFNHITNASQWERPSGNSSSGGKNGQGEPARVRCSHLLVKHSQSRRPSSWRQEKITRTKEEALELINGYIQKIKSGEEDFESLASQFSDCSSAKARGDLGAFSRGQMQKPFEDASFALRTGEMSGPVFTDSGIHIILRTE
S-ASM inh – human S-ASM enzyme inhibition | P17405 | placental ASM, HMU-PC fluorogenic substrate, 60 min | Potency, µM (highest dose often 57.5 µM), for the others: at the highest dose activity change, negative = inhibition, actives largely listed as inhibitors | 340,000 compounds, 0.006% hits | AID 504937; note: potency is the fitted concentration of half-maximal effect
Target sequence (P17405 47-631 limits assumed): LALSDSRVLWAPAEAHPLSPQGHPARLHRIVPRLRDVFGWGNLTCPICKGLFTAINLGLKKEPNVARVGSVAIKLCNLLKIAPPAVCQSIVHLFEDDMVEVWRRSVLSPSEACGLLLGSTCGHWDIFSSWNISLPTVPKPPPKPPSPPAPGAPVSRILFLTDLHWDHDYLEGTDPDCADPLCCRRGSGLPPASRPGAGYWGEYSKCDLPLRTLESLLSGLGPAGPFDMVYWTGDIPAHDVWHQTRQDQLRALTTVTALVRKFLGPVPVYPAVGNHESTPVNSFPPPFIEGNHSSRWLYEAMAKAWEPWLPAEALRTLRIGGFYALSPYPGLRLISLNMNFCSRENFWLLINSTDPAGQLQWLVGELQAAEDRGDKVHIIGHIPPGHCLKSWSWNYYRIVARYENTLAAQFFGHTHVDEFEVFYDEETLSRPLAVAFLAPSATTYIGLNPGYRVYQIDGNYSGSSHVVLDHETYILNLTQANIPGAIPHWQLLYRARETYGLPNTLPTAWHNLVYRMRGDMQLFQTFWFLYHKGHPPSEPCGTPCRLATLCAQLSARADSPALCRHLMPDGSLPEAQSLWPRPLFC
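Fluorogenic HMU-PC substrate (9 uM final) is turned over by placental ASM in 60 min at 37 C after a 10 min compound preincubation. Reaction ended by alkaline stop (pH 10), with fluorescence read at 386/447 nm.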
USP1-UAF1 confirm – validation of human USP1/UAF1 inhibitors | Ub-Rhodamine cleavage, fluorescence kinetic read | shares compounds with VDR inh | 50 compounds, 50% hits | Potency, µM (titrated, usually from 56.8 µM), without a hit: at the top dose activity change, negative = inhibition, most hits filed as inhibitors
VDR confirm – inhibits human vitamin D receptor, primary hit validation; shares compounds with VDR inh; VDR-coactivator inhibition assay, qHTS confirmation; Potency, µM, most hits filed as inhibitors; 840 compounds, 89% hits; AID 602199; note: potency is the fitted concentration of half-maximal effect
VDR FP – blocks human VDR-coactivator binding in fluorescein assay. Potency, µM (top dose mostly 57.1 µM), for the others: at the top dose activity change, negative = inhibition, actives largely listed as inhibitors. 840 compounds, 48% hits. shares compounds with VDR inh. VDR-coactivator binding, fluorescein fluorescence polarization; note: potency is the fitted concentration of half-maximal effect
VDR bla reporter – VDR (human) inhibition, cell-based beta-lactamase validation; shares compounds with VDR inh; Potency, µM (highest dose often 46.1 µM), without a hit: at the top dose activity change, negative = inhibition, hits mostly inhibitors; VDR beta-lactamase reporter cells, FRET ratio; cells co-treated with VDR agonist LG190178; 840 compounds, 23% hits; note: potency is the fitted concentration of half-maximal effect; % is set by controls: 0 for no effect and ±100 for the full control effect
VDR cytotox – cytotoxic in counter-screen for VDR inhibitors | AID 602204 | cytotoxicity counter-screen, cell viability, qHTS | Potency, µM (series often up to 48.3 µM), inactives show top-dose activity change, negative = cytotoxicity, usual class: cytotoxic | 840 compounds, 18% hits | shares compounds with VDR inh;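 note: potency is the fitted concentration of half-maximal effect; plate controls were DMSO for no effect and high-concentration cycloheximide for full effect; nearly all actives have a fitted effect of over 75% in size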
Numbers without * were called inactive; ? = inconclusive; nt = no result shown; [ ] = another dose, or the depositor's remark. Unless noted, calls come from the whole dose curve; as a rule, active = well fitted curve in the direction sought with a large enough effect; inconclusive = small, poorly fitted or top-dose-only effect, or another doubt; inactive = no such curve, though single readings can be large; an effect the other way counts as inactive or inconclusive.

SMILES | VDR inh | Tb PFK inh | PLK1 PBD block | TDP1 block | Pin1 inh | S-ASM inh | VDR confirm | VDR FP | VDR bla reporter | VDR cytotox | others
COc1cc(/C=C/[N+](=O)[O-])ccc1O | 28.2µM* | 23.3% | 18.9µM* | 5.3% | -26.0% | -9.0% | 29.9* | ? | ? | ?
CSc1ncc(C(=O)Nc2ccc(Cl)cc2C(=O)c2ccccc2)c(C)n1 | 0.2% | nt | nt | 6.2% | 8.0% | nt | nt | nt | nt | nt
CC(=O)OC1CC(OC(C)=O)[C@]2(C)C(CC(OC(C)=O)[C@]3(C)C2CC[C@@]2(C)C(c4ccoc4)C(=O)C4O[C@]432)C1(C)C (some centres undefined) | -4.5% | nt | nt | 7.2% | nt | nt | nt | nt | nt | nt
O=c1nc(/C=C/c2ccc(Cl)cc2Cl)cc(C(F)(F)F)[nH]1 | 10µM* | 3.1% | 26.7µM* | 6.0% | -6.2% | 11.2% | 7.52* | 3.16µM* | ? | 37.0%
CN1CC[C@]2(C)c3cc(O)ccc3N(C)[C@@H]12 | ? | nt | nt | 12.3%[21 µM] | nt | nt | nt | nt | nt | nt | USP1-UAF1 confirm=?
COc1ccc(/C=C2/C(=O)NC(=S)N(C3CC3)C2=O)cc1CN1C(=O)c2ccccc2C1=O | 44.7µM* | 6.4% | 2.67µM* | -10.5% | 3.3% | 2.1% | 10.6* | 7.94µM* | 28.2% | ?
CC1CC[C@@]2(NC1)OC1CC3C4CC[C@@H]5CC(O)CC[C@@]5(C)C4CC[C@]3(C)C1C2C (some centres undefined) | -10.3% | nt | nt | 8.2% | nt | nt | nt | nt | nt | nt
C[C@H]1CC[C@@H]2[C@@H](C)[C@H]3[C@H](C[C@H]4[C@@H]5CC=C6CC(O[C@@H]7O[C@H](CO)[C@H](O)[C@H](O[C@@H]8O[C@H](CO)[C@@H](O)[C@H](O)[C@H]8O)[C@H]7O[C@H]7O[C@@H](C)[C@H](O)[C@@H](O)[C@H]7O)CC[C@]6(C)[C@H]5CC[C@]34C)N2C1 (some centres undefined) | ? | nt | nt | 11.0% | nt | nt | nt | nt | nt | nt
COc1ccc(OC)c(-n2c(O)c(/C=C3\C(C)=Nc4ccccc43)c(=O)[nH]c2=O)c1 | -1.4% | 5.4% | ? | 4.3% | 56.9% | -2.2% | nt | nt | nt | nt
CN1CCN(C(=O)Cc2nc3ccccc3[nH]2)CC1 | 5.7% | 2.8% | -1.8% | 1.9% | -1.0% | 19.1% | nt | nt | nt | nt
COC(=O)C1=Nc2ccccc2/C1=C\c1c(O)n(-c2ccc(Br)cc2)c(=O)[nH]c1=O | 79.4µM* | 9.0% | 1.68µM* | -2.2% | ? | 1.6% | 21.2* | ? | 29.6% | -8.9%
C[C@@H]1O[C@@H](O[C@H]2C[C@@H](O)[C@]3(CO)[C@@H]4C(CC[C@]3(O)C2)[C@@]2(O)CC[C@H]([C@@H]3COC(=O)C3)[C@@]2(C)C[C@H]4O)[C@H](O)[C@H](O)[C@H]1O (some centres undefined) | -0.6% | nt | nt | nt | nt | nt | nt | nt | nt | nt
Cc1nc2cnc(N3CCNCC3)nc2n(C)c1=O | 10.7% | nt | nt | nt | nt | nt | nt | nt | nt | nt
N#CC(C#N)=NNc1ccc(-n2ccc(C(F)(F)F)n2)cc1 | 20µM* | -3.5% | ? | 7.7% | -2.7% | -12.3% | 2.99* | ? | ? | ?
COc1cc(CNC(=O)CCCC/C=C/C(C)C)ccc1O | -19.9% | ? | -5.2% | -2.4% | -5.1% | 4.3% | nt | nt | nt | nt
C=CCN1CC[C@]23CCCCC2[C@H]1Cc1ccc(O)cc13 (some centres undefined) | -3.4% | nt | nt | 6.3%[56.1 µM] | nt | nt | nt | nt | nt | nt
C=C1[C@@H](C)[C@H]2[C@H](Cc3ccccc3)NC(=O)[C@]23[C@H](OC(C)=O)/C=C/[C@](C)(O)C(=O)[C@@H](C)C/C=C/[C@H]3[C@@H]1O | -21.9% | nt | nt | 6.2% | nt | nt | nt | nt | nt | nt
Cc1ccccc1N1C(=O)NC(=O)/C(=C\c2ccc3c(c2)CCCN3Cc2ccccc2)C1=O | 39.8µM* | -19.5% | ? | 0.0% | ? | -1.5% | 11.9* | 200.3% | 37.9% | 12.1%
Oc1ccc2c3c1O[C@H]1c4[nH]c5c(c4C[C@@]4(O)[C@@H](C2)N(CC2CC2)CC[C@]314)C[C@]1(O)[C@H]2Cc3ccc(O)c4c3[C@@]1(CCN2CC1CC1)[C@@H]5O4 | 6.9% | nt | nt | 11.9%[56.1 µM] | nt | nt | nt | nt | nt | nt
NC(N)=Nc1ccc2[nH]c3c(c2c1)C[C@@]1(O)[C@H]2Cc4ccc(O)c5c4[C@@]1(CCN2CC1CC1)[C@H]3O5 | 35.5µM* | ? | 0.947µM* | 11.2% | ? | 4.8% | nt | nt | nt | nt | USP1-UAF1 confirm=?
CCOC(=O)C1CCN(/C=C2/C(=O)NC(=S)N(c3ccccc3F)C2=O)CC1 | -14.2% | 6.6% | -0.3% | -3.7% | 2.3% | 2.3% | nt | nt | nt | nt
Cc1ccc(N2C(=O)NC(=O)/C(=C\c3ccsc3)C2=O)cc1C | nt | -1.7% | nt | 3.0% | nt | nt | nt | nt | nt | nt
O=S(=O)(/C(=C/c1ccc(C(F)(F)F)cc1)c1nc2ccccc2[nH]1)c1ccccc1 | 15.8µM* | -9.6% | 0.0% | 8.1% | -4.9% | -0.2% | 3.77* | ? | 2.31µM* | 8.2µM*
O=C(c1ccc2c(c1)N(Cc1c(F)cccc1Cl)C(=O)c1ccccc1S2)N1CCC2(CC1)OCCO2 | -13.7% | nt | nt | 4.7% | 0.3% | nt | nt | nt | nt | nt
CC1=CC2/C=C(\C)CCC(O)C(O)/C=C/C(=O)C23C(=O)NC(CC(C)C)C3C1C (centres undefined) | 22.4µM* | -9.6% | ? | 1.3% | -4.0% | 4.7% | 16.8* | ? | 7.31µM* | 14.6µM*
O=C(/C=C/c1ccccc1)c1c(O)n(CCc2ccccc2)c(=O)[nH]c1=O | ? | 2.4% | -9.5% | 2.3% | -3.0% | -4.5% | 2* | ? | 18.4µM* | 22.0%
